# Source: PubChem BioAssay AID504452 (The Scripps Research Institute Molecular Screening Center, 2011)
# Active and inactive are the calls of the source. Rule as the data show it: active = activation above about 85%; inactive = the rest.
# Target: Peroxisome proliferator-activated receptor gamma (Homo sapiens) (UniProt P37231)
# Assay: PPARg partial agonist activation, primary screen, cell-based, luciferase reporter, luminescence (AID 504452);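 also: Cos-1 cells carrying PPARgamma and a response element luciferase reporter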
# Conditions: at 5 µM, stronger effect = higher value; activation (% of full agonist control): measured here: relative to full agonist control
# Sequence of Peroxisome proliferator-activated receptor gamma (Homo sapiens) (P37231 whole entry, looked up): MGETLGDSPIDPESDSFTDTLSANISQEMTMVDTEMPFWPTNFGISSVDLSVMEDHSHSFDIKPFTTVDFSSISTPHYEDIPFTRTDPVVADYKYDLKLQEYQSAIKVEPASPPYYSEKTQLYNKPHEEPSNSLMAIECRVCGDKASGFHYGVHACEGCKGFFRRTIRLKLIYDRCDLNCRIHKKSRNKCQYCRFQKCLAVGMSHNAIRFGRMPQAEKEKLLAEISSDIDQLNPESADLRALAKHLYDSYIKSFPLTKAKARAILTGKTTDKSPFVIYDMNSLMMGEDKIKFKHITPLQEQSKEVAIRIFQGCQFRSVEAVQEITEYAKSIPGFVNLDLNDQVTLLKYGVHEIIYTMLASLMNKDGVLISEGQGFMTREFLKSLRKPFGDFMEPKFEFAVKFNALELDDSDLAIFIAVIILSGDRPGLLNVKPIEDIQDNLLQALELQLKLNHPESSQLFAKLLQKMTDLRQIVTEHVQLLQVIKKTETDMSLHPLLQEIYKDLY
Structure (SMILES),activation (% of partial agonist control),activation (% of full agonist control)
CN(C)c1ccc(C(CNS(=O)(=O)c2cccc([N+](=O)[O-])c2)N2CCOCC2)cc1 (configuration not stated),70.6% (inactive),31.9%
CCC(=O)c1ccc(OCC(=O)OC(C)C(=O)Nc2c(C)n(C)n(-c3ccccc3)c2=O)cc1 (configuration not stated),89.5% (active),40.4%
CC(C)C[C@H](NC(=O)N1CC(=O)Nc2ccccc21)C(=O)N[C@@H](Cc1c[nH]c2ccccc12)C(=O)O,69.4% (inactive),31.3%
Cc1cccc(N2CCN(C(=O)c3cccc(N4C(=O)C5CC=CC(C)C5C4=O)c3)CC2)c1C (configuration not stated),36.3% (inactive),16.4%
CCOc1cc(N2CCOCC2)c(OCC)cc1NC(=O)c1ccc2ccccc2n1,103% (active),46.5%
Cc1cc(N2C(=O)C(O)=C(C(=O)c3ccco3)C2c2cccc(Oc3ccccc3)c2)no1 (configuration not stated),71.3% (inactive),32.2%
